Screening data as filed in PubChem BioAssay.
Hits are enriched below; roughly 2.4% of the tested compounds scored in any of these assays.
POLK inh: blocks human DNA polymerase kappa activity | Q9UBT6 | Potency, µM (doses to about 107 µM), usual class: inhibitors | AID 588579 | purified Pol kappa, fluorescent DNA synthesis assay, 10 min | 0.53% of 400,000 active
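Inhibition of 10 nM Pol kappa is measured by a fluorescent read-out at 0 and 10 min following addition of 50 nM substrate (final), with a 15-min room-temperature compound preincubation.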
POLB inh: blocks human DNA polymerase beta activity; P06746; Pol beta primer extension/strand displacement, fluorescence kinetic; Potency, µM (series often up to 114 µM), most hits filed as inhibitors; 1.3% of 340,000 active
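10 nM enzyme + cpd, 15 min RT; start with substrate 50 nM final; read 0 min and after 10 min RT. Corrected, normalized data; 4-parameter Hill curve fit.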
Pol eta inh: DNA polymerase eta (human) inhibition. Q9Y253. recombinant Pol eta, fluorescent DNA replication assay. Potency, µM (top dose mostly 114 µM), usual class: inhibitors. 1.2% of 390,000 active. AID 588591
Target sequence (Q9Y253 whole entry, looked up): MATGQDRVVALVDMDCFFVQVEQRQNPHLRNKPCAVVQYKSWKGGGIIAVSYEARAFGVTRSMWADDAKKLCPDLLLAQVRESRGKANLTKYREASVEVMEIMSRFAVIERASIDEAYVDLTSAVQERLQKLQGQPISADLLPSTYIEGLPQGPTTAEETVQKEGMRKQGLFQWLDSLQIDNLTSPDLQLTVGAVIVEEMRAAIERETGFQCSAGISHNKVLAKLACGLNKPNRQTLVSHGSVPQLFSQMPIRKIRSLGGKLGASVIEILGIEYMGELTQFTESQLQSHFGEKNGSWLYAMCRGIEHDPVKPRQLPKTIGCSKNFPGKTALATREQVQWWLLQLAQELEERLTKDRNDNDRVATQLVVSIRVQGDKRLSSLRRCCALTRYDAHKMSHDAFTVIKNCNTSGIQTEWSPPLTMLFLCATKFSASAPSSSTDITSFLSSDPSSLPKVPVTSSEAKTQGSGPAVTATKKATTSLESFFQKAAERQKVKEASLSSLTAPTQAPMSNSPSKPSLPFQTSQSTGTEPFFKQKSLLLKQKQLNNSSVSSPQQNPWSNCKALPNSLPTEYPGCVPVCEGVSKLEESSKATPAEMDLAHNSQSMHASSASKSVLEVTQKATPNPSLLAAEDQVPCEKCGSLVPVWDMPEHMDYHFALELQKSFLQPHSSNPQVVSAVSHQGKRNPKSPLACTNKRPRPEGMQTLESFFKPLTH
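Fluorescent replication assay: 50 nM final substrate added after a 15 min room-temperature compound preincubation with 10 nM enzyme. Signal taken at 0 min and again at 10 min.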
FEN1 inhibitor: inhibitors of human flap endonuclease 1. P39748. Recombinant FEN1 flap cleavage, fluorescence, 15 min. Potency, µM (titrated, usually from 114 µM), most hits filed as inhibitors. 0.35% of 390,000 active; note: nearly all actives have a fitted effect of over 65% in size
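Enzyme 10 nM, 15 min RT preincubation with compound; start with substrate 50 nM final; reads at 0 and 15 min; qHTS titration, four-parameter Hill fit.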
POLI inh: inhibitors of human DNA polymerase iota; Pol iota fluorescent replication assay, 10 min; Potency, µM (highest dose often 115 µM), actives largely listed as inhibitors; Q9UNA4; AID 588590; 1% of 390,000 active
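Fluorescent replication assay read twice, at 0 min and 10 min after adding 50 nM (final) substrate. Enzyme (10 nM) and compounds were first incubated 15 min at room temperature; enzyme-free buffer wells were negative controls.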
WRN helicase inh: inhibitors of human WRN helicase; WRN helicase unwinding, fluorescent forked duplex, kinetic; Potency, µM (series often up to 114 µM), most hits filed as inhibitors; 0.46% of 360,000 active; AID 651768; note: nearly all actives have a fitted effect of over 55% in size
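Enzyme (20 nM final) and test compound sit together 15 min at room temperature before substrate addition. Substrate is a single-forked duplex oligonucleotide (100 nM) labelled with fluorophore and quencher, with 2 mM ATP; helicase unwinding raises red fluorescence, read kinetically.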
Each line names hits and unclear results; the compound was inactive in the other large screens. Calls come from the whole dose curve; as a rule, active = well fitted curve in the direction sought with a large enough effect; inconclusive = small, poorly fitted or top-dose-only effect, or another doubt; inactive = no such curve, though single readings can be large; an effect the other way counts as inactive or inconclusive.

O=C(COC(=O)c1n[nH]c2ccccc12)NC(=O)NC1CCCC1	none
C#CCOCCOCCOCCNc1nc(N2CCN(C(=O)Cn3cc(CCCN=C(N)N)nn3)CC2)nc(N2CCN(C(=O)[C@H](C)n3cc(CCCN=C(N)N)nn3)CC2)n1	POLK inh inconclusive, POLB inh 40µM, POLI inh inconclusive
O=C1SC(c2ccccc2)=N/C1=C/c1ccco1	none
O=C(CCS(=O)(=O)c1ccc(Br)cc1)NC1CCCC1	POLK inh inconclusive, POLB inh 22µM, Pol eta inh inconclusive
O=C(NCc1cccnc1)c1ccc(NC(=O)c2ccc(Br)cc2)cc1	none
CCCCC(=O)N(C)c1c(C)nc2ccc(C(=O)N3CCCCC3)cn12	none (no result: POLK inh, POLB inh, Pol eta inh, FEN1 inhibitor, POLI inh)
COc1ccc2[nH]c(=O)c(CN(Cc3nnnn3Cc3ccco3)C3CCCCC3)cc2c1	POLK inh 35µM, POLB inh 28µM, POLI inh 20µM, WRN helicase inh inconclusive
O=C(/C=C/c1ccc(Br)o1)NCc1ccccc1	POLK inh inconclusive, POLB inh 0.71µM, POLI inh inconclusive
COC(=O)c1c(NC(=O)CCCOc2ccc(C(C)(C)C)cc2)sc2c1C(C(=O)OC)CC2 (centres undefined)	POLK inh inconclusive, FEN1 inhibitor inconclusive, POLI inh 89.1µM (no result: WRN helicase inh)
CCOc1cc(/C=C2\C(=N)N3N=C(CC)SC3=NC2=O)ccc1OCCOc1ccc(NC(C)=O)cc1	POLB inh 50µM
COc1ccc(NC(=O)CSc2nnc(-c3ccco3)c(-c3ccco3)n2)cc1OC	POLK inh inconclusive, Pol eta inh 50µM, POLI inh inconclusive
O=S(=O)(/N=C(/Sc1ccc(Cl)cc1)c1ccccc1)c1ccccc1	FEN1 inhibitor 79µM (no result: POLB inh, Pol eta inh, WRN helicase inh)
COc1cc(NC(=O)Cn2c(-c3cncs3)nc3ccccc32)cc(OC)c1OC	none
CC(=C/c1ccco1)/C=N/NC(=O)c1ccncc1	none
Cc1ccccc1NC(=O)/C(C#N)=C\c1cc(C)n(-c2ccc(C(=O)O)cc2)c1C	POLB inh inconclusive, Pol eta inh 22µM
Cc1cccc(NC(=O)NNC(=O)c2cc3ccccc3cc2O)c1C	POLK inh inconclusive, POLB inh 35µM, POLI inh 50µM
Cc1nc2ccccn2c1C(=O)N/N=C/c1ccc(CNC(=O)C(=O)Nc2ccccc2)o1	POLB inh inconclusive, Pol eta inh inconclusive, POLI inh 89µM
CS(=O)(=O)c1ccc(S(=O)CC(=O)OCc2ccccc2)c([N+](=O)[O-])c1 (centres undefined)	POLI inh 20µM, WRN helicase inh inconclusive
COc1ccc(-c2cc(C(=O)Nc3cc(OC)c(OC)c(OC)c3)[nH]n2)c(C)c1	none (no result: POLK inh, POLB inh, Pol eta inh, FEN1 inhibitor, POLI inh)
Nc1ccc(N2CCOCC2)c2nonc12	POLB inh inconclusive, Pol eta inh 79µM, FEN1 inhibitor inconclusive, POLI inh inconclusive
COc1cccc(NC(=O)CSc2nnc(-c3ccco3)c(-c3ccco3)n2)c1	POLK inh 50µM, POLB inh inconclusive, Pol eta inh 20µM, FEN1 inhibitor inconclusive, POLI inh inconclusive, WRN helicase inh 45µM
COc1cccc2c1C(=O)c1c(O)c3c(c(O)c1C2=O)C[C@](O)(C(=O)CO)C[C@H]3O[C@@H]1C[C@H](N)[C@H](O)[C@H](C)O1	POLK inh 1.5µM (no result: POLB inh, Pol eta inh, FEN1 inhibitor, POLI inh, WRN helicase inh)
O=[N+]([O-])c1ccc(O)c(Nc2ncnc3ccc(Br)cc23)c1	POLB inh inconclusive, FEN1 inhibitor inconclusive
CC1CCCCN1C(=O)CCC(=O)Nc1nnc(C2CCCCC2)s1 (centres undefined)	none
CC1=C(C#N)CCC(=O)N1Cc1c(C)cc(C)cc1C	none
COc1ccc(CCn2c(-n3nc(C)cc3C)nc3c2c(=O)[nH]c(=O)n3C)cc1	WRN helicase inh 79µM (no result: POLB inh)
CCc1nnc(NC(=O)CSc2nnnn2-c2cccc(C(=O)OC)c2)s1	none
CN(Cc1ccccc1)C(=O)c1ccc(NC(=O)Cc2ccc(NC(=O)C3CCCN(C(=O)C4CCC4)C3)cc2)cc1 (centres undefined)	none (no result: POLB inh)
CCCCCN1N=C(C)CC1=O	POLI inh 1.1µM
COc1ccc(C2(c3ccc(OC)cc3)NC(=O)N(CC(=O)NC(C)C)C2=O)cc1	none
CCCCN(CC)C(=O)/C=C/c1cccc([N+](=O)[O-])c1	none
